From PubChem BioAssay AID1159580 (chemical genetic matrix, 2015)
The campaign covered roughly 5,500 compounds. About 2,000 (36%) were called active. Roughly 18% stayed inconclusive and do not appear here. Cut-off read from the data, not from the text of the source: active = normalized growth mostly below about 0.91 (no sharp cut-off); inconclusive = no clear call, values can overlap the other calls; inactive = mostly above about 0.92. The list shows a part of the results.

Experiment: chemical genetic growth profiling, strain panel (AID 1159580);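 note: tested at 20 µM; growth read once vehicle control cultures reached saturation at 30 °C; 1 = growth at the plate median or of vehicle wells; lower values mean less growth of the strain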
Conditions: growth OD

Measured: normalized growth

C[n+]1ccccc1/C=N/O
inactive: S. cerevisiae deletion strains, locus YJR066W, strain TOR1, hits give low values 0.986 | S. cerevisiae deletion strains, locus YKL009W, strain mrt4, hits give low values 1.03 | S. cerevisiae deletion strains, locus YKL068W, hits give low values 1.01 | S. cerevisiae deletion strains, locus YKL085W, strain MDH1 (second series), hits give low values 1 | S. cerevisiae deletion strains, locus YKL085W, strain MDH1, hits give low values 1 | S. cerevisiae deletion strains, locus YKL160W, strain elf1, hits give low values 0.997 | S. cerevisiae deletion strains, locus YKL190W, strain CNB1, hits give low values 1.01 | S. cerevisiae deletion strains, locus YKR001C, strain vps1, hits give low values 0.989 | S. cerevisiae deletion strains, locus YKR026C, strain gcn3, hits give low values 1.01 | S. cerevisiae deletion strains, locus YKR091W, strain srl3, hits give low values 0.993 | S. cerevisiae deletion strains, locus YLL001W, strain dnm1, hits give low values 0.973 | S. cerevisiae deletion strains, locus YLL026W, hits give low values 0.996 | S. cerevisiae deletion strains, locus YLL041C, strain sdh2, hits give low values 0.985 | S. cerevisiae deletion strains, locus YLR027C, strain aat2, hits give low values 1.01 | S. cerevisiae deletion strains, locus YLR039C, strain RIC1, hits give low values 1.01 | S. cerevisiae deletion strains, locus YLR058C, strain SHM2, hits give low values 1.01 | S. cerevisiae deletion strains, locus YLR102C, strain apc9, hits give low values 0.994 | S. cerevisiae deletion strains, locus YLR113W, strain HOG1, hits give low values 0.999 | S. cerevisiae deletion strains, locus YLR221C, strain rsa3, hits give low values 1.02 | S. cerevisiae deletion strains, locus YLR258W, strain gsy2, hits give low values 0.991 | S. cerevisiae deletion strains, locus YLR262C, strain YPT6 (second series), hits give low values 1.02 | S. cerevisiae deletion strains, locus YLR262C, strain YPT6, hits give low values 1 | S. cerevisiae deletion strains, locus YLR268W, strain sec22, hits give low values 0.998 | S. cerevisiae deletion strains, locus YLR320W, strain mms22, hits give low values 0.981 | S. cerevisiae deletion strains, locus YLR330W, strain CHS5, hits give low values 1.01 | S. cerevisiae deletion strains, locus YLR342W, strain FKS1 (second series), hits give low values 1 | S. cerevisiae deletion strains, locus YLR342W, strain FKS1, hits give low values 1.02 | S. cerevisiae deletion strains, locus YLR357W, strain rsc2, hits give low values 0.958 | S. cerevisiae deletion strains, locus YLR370C, strain arc18, hits give low values 1.01 | S. cerevisiae deletion strains, locus YLR371W, strain rom2, hits give low values 0.993 | S. cerevisiae deletion strains, locus YLR384C, strain iki3, hits give low values 1 | S. cerevisiae deletion strains, locus YLR418C, strain cdc73, hits give low values 0.983 | S. cerevisiae deletion strains, locus YML016C, strain PPZ1, hits give low values 1.01 | S. cerevisiae deletion strains, locus YML032C, strain rad52, hits give low values 0.989 | S. cerevisiae deletion strains, locus YML120C, strain ndi1, hits give low values 1.02 | S. cerevisiae deletion strains, locus YML124C, strain tub3, hits give low values 1 | S. cerevisiae deletion strains, locus YMR058W, strain fet3, hits give low values 1.01 | S. cerevisiae deletion strains, locus YMR078C, strain ctf18, hits give low values 0.993 | S. cerevisiae deletion strains, locus YMR125W, strain sto1, hits give low values 1 | S. cerevisiae deletion strains, locus YMR129W, hits give low values 0.998 | S. cerevisiae deletion strains, locus YMR205C, strain PFK2, hits give low values 1.01 | S. cerevisiae deletion strains, locus YMR223W, strain ubp8, hits give low values 1.01 | S. cerevisiae deletion strains, locus YMR231W, strain pep5, hits give low values 0.996 | S. cerevisiae deletion strains, locus YMR307W, strain GAS1, hits give low values 0.992 | S. cerevisiae deletion strains, locus YNL067W, strain RPL9B, hits give low values 1 | S. cerevisiae deletion strains, locus YNL071W, strain lat1, hits give low values 1.01 | S. cerevisiae deletion strains, locus YNL128W, strain TEP1, hits give low values 1.02 | S. cerevisiae deletion strains, locus YNL153C, strain GIM3, hits give low values 1.01 | S. cerevisiae deletion strains, locus YNL183C, strain NPR1, hits give low values 0.924 | S. cerevisiae deletion strains, locus YNL209W, strain ssb2, hits give low values 1.02 | S. cerevisiae deletion strains, locus YNL233W, strain BNI4, hits give low values 0.999 | S. cerevisiae deletion strains, locus YNL248C, strain rpa49, hits give low values 0.978 | S. cerevisiae deletion strains, locus YNL250W, strain rad50, hits give low values 1.01 | S. cerevisiae deletion strains, locus YNL271C, strain bni1, hits give low values 1.01 | S. cerevisiae deletion strains, locus YNL298W, strain CLA4, hits give low values 1.01 | S. cerevisiae deletion strains, locus YNL307C, strain MCK1, hits give low values 0.992 | S. cerevisiae deletion strains, locus YNL322C, strain KRE1 (second series), hits give low values 0.991 | S. cerevisiae deletion strains, locus YNR049C, strain mso1, hits give low values 1.01 | S. cerevisiae deletion strains, locus YNR052C, strain pop2, hits give low values 1 | S. cerevisiae deletion strains, locus YOL006C, strain TOP1, hits give low values 1.01 | S. cerevisiae deletion strains, locus YOL012C, strain htz1 1.12 | S. cerevisiae deletion strains, locus YOL147C, strain pex11, hits give low values 1 | S. cerevisiae deletion strains, locus YOR001W, strain rrp6, hits give low values 0.992 | S. cerevisiae deletion strains, locus YOR061W, strain CKA2, hits give low values 1.01 | S. cerevisiae deletion strains, locus YOR069W, strain VPS5, hits give low values 1.01 | S. cerevisiae deletion strains, locus YOR070C, strain gyp1, hits give low values 1 | S. cerevisiae deletion strains, locus YOR080W, strain dia2, hits give low values 1 | S. cerevisiae deletion strains, locus YOR083W, strain WHI5, hits give low values 0.948 | S. cerevisiae deletion strains, locus YOR106W, strain vam3, hits give low values 0.995 | S. cerevisiae deletion strains, locus YOR136W, strain idh2, hits give low values 0.993 | S. cerevisiae deletion strains, locus YOR144C, strain elg1, hits give low values 0.994 | S. cerevisiae deletion strains, locus YOR184W, strain ser1, hits give low values 0.985 | S. cerevisiae deletion strains, locus YOR231W, strain MKK1, hits give low values 1.02 | S. cerevisiae deletion strains, locus YOR265W, strain rbl2, hits give low values 1 | S. cerevisiae deletion strains, locus YOR270C, strain vph1, hits give low values 1.04 | S. cerevisiae deletion strains, locus YOR290C, strain snf2, hits give low values 1.03 | S. cerevisiae deletion strains, locus YOR316C, strain cot1, hits give low values 1 | S. cerevisiae deletion strains, locus YPL051W, strain arl3, hits give low values 1.02 | S. cerevisiae deletion strains, locus YPL055C, strain LGE1, hits give low values 1.04 | S. cerevisiae deletion strains, locus YPL078C, strain atp4, hits give low values 0.992 | S. cerevisiae deletion strains, locus YPL106C, strain sse1, hits give low values 0.99 | S. cerevisiae deletion strains, locus YPL240C, strain hsp82, hits give low values 1 | S. cerevisiae deletion strains, locus YPL256C, strain CLN2, hits give low values 1.01 | S. cerevisiae deletion strains, locus YPR119W, strain clb2, hits give low values 0.998 | S. cerevisiae deletion strains, locus YPR141C, strain kar3, hits give low values 0.997 | S. cerevisiae deletion strains, locus YPR163C, strain tif3, hits give low values 1.01 | S. cerevisiae deletion strains, locus YPR167C, strain met16, hits give low values 0.992 | S. cerevisiae deletion strains, strain wtn01, hits give low values 0.993 | S. cerevisiae strains, strain wild type, hits give low values 1.01
